The source of these data is PubChem BioAssay (NCATS).

“And” between values parts separate entries of the source, which are not always exact repeats. Equal values may be shown once. Results filed as inconclusive are left out. The source made the active and inactive calls.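 How the source made its calls, unless noted: active means compounds whose dose series gives a full or clear partial fitted curve of increased nuclear translocation; inconclusive means weak partial curve or effect only at the top dose; inactive means no dose-dependent translocation response.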

Glucocorticoid receptor (Homo sapiens), sequence (P04150 whole entry, looked up): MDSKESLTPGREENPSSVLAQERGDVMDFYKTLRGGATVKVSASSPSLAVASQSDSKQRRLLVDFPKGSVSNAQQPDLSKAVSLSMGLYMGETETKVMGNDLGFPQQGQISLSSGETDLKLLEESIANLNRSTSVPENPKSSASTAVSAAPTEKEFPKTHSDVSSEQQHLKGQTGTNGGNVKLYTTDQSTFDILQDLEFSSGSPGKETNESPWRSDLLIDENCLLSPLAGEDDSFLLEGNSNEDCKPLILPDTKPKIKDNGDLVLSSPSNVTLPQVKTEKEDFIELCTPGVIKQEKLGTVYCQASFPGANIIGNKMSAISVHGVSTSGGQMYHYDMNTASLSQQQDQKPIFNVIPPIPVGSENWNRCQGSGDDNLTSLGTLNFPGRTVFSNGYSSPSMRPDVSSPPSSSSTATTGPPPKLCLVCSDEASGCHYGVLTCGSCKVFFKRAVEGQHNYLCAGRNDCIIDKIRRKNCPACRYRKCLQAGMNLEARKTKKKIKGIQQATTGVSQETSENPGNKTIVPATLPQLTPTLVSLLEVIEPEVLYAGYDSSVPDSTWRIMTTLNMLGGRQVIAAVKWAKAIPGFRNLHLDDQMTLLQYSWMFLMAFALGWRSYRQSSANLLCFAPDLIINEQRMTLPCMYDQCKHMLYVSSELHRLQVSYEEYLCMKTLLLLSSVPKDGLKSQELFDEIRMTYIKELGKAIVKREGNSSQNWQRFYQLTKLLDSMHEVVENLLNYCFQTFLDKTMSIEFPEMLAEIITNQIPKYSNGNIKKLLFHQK

Tested on in the first experiment: not listed separately
Nature of the experiment: Stat Signaling Pathway (AID 446; active means well fitted curve in either direction with a large enough effect, not every such curve was filed as active;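 further: ME-180 cervical cancer cells given 40 pM IL-6 alongside compound; SIE-controlled beta-lactamase reporter measured as 460/530 nm FRET emission ratio; on the % scale 0 is the no-effect control and ±100 the full control effect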). The conditions noted are these: ME-180 (cervical carcinoma) SIE beta-lactamase reporter, IL-6 stimulated, 5 h; at 7.69 µM (top of the series) unless noted. A digest of the protocol:
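Normalization used AC90 stimulation (300 pM IL-6) and AC90 inhibition (125 nM pan-JAK inhibitor at 40 pM IL-6). The underlying signal is SIE-driven beta-lactamase in ME-180 cells after 5 h IL-6 exposure with compound.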
Take `O=C(O)C[C@H](Cc1ccc2c(c1)OCO2)C(=O)O`: the activity, negative = inhibition was -2.05% (inactive).
As for `CC(=O)OCC(=O)[C@]12OC(C)(C)O[C@@H]1C[C@H]1[C@H]3CC=C4C[C@@H](O)CC[C@]4(C)[C@H]3CC[C@]12C`, the activity, negative = inhibition is 5.43% (inactive).
Same read-out and setting: in the case of `N[C@@H](CSCc1ccccc1)C(=O)O` it was -2.8% (inactive); in that of `CN(C)[C@H]1C(=O)C(C(=O)NCN2CCCC2)=C(O)[C@]2(O)C(=O)C3=C(O)c4c(O)cccc4[C@](C)(O)[C@H]3C[C@H]12`, -11.7% (inactive); in that of `CN(C)c1ccc(-c2cc(NCc3ccccc3)ncn2)cc1`, -7.24% (inactive).
Still for that read-out and setting: in the case of `COc1ccccc1-c1nc(NCc2ccccc2)c2ccccc2n1` it was 0.0453% (inactive); in that of `C[C@]12CC[C@H]3c4ccc(O)cc4CC[C@@H]3[C@H]1CC[C@@H]2OC(=O)CCC1CCCC1`, 1.67% (inactive).
Still for that read-out and setting: in the case of `Nc1nc2c(ncn2[C@@H]2C=C[C@@H](CO)C2)c(=O)[nH]1` it was 5.37% (inactive); in that of `CN(N=O)c1ccc(/C=C\c2ccnc3ccccc23)cc1`, -0.754% (inactive).
Take `COc1cccc(Cn2c(=O)c(C)nc3cnc(Oc4cccc(Cl)c4)nc32)c1`: the activity, negative = inhibition was -2.38% (inactive).
Same read-out and setting: as for `Cc1nc2cnc(OCc3ccccc3)nc2n(Cc2ccc(F)cc2)c1=O`, the figure is -3.29% (inactive); as for `NS(=O)(=O)c1cc(C(=O)O)c(O)c2ccccc12`, 10.7% (inactive); as for `CN(C)Cc1ccccc1-c1ccc2ncnc(NC3CCNCC3)c2c1`, -2.13% (inactive).
Consider `COc1ccc(-n2c(=O)c(C)nc3cnc(Oc4cccc(Cl)c4)nc32)cc1`, for which the activity, negative = inhibition was -10.9% (inactive).
Same read-out and setting: in the case of `CSc1nc(C)cc(Nc2ccc(O)c(CN3CCOCC3)c2)n1` it was -6.58% (inactive); in that of `O=C(O)[C@@H](S)[C@H](S)C(=O)O`, 1.47% (inactive); in that of `CNc1ncncc1-c1ccc(C(=O)N(C)C)cc1`, 8.34% (inactive).
Regarding `O=C(O)c1cc(N=Nc2ccc([N+](=O)[O-])cc2)ccc1O`, the activity, negative = inhibition is -2.69% (inactive).
On the same count and under the same terms, as for `Cc1c(C)c(C)c(CC2(C)CSC2)c(CC2(C)CSC2)c1C`, the figure is 6.86% (inactive).
Still for that read-out and setting: as for `CC(C)(C)NC[C@@H](O)c1ccc(O)c(CO)n1`, the figure is 19.4% (inactive); as for `CC(C)Cn1cnc2c(Sc3c([N+](=O)[O-])ncn3C)nc(N)nc21`, 11.4% (inactive); as for `C/C(=N\O)c1cccc[n+]1Cc1ccccc1`, 11.4% (inactive).
The same measure, in the same setting: as for `NS(=O)(=O)c1cc2c(cc1Cl)N[C@H](Cc1ccccc1)NS2(=O)=O`, the figure is 1.94% (inactive); as for `NC(=O)[C@@H]1CCCN1Cc1ccc2c(c1)OCO2`, 6.27% (inactive).

A further experiment concerns the target Glucocorticoid receptor (Homo sapiens) (UniProt P04150). As to the kind of experiment: GR-GFP Redistribution (AID 450). Further: potency means the concentration at half of the fitted maximal effect. As to conditions: U2OS GR-GFP nuclear translocation, laser cytometry, 2 h.
`O=C(O)C[C@H](Cc1ccc2c(c1)OCO2)C(=O)O`: the Potency was > 46 µM (inactive).
Still for that read-out and setting: in the case of `CC(=O)OCC(=O)[C@]12OC(C)(C)O[C@@H]1C[C@H]1[C@H]3CC=C4C[C@@H](O)CC[C@]4(C)[C@H]3CC[C@]12C` it was > 46 µM (inactive); in that of `COc1ccc2cc1Oc1ccc(cc1)C[C@H]1c3cc(c(OC)cc3CCN1C)Oc1c(OC)c(OC)cc3c1[C@@H](C2)N(C)CC3`, > 20.6 µM (inactive) and > 46 µM (inactive); in that of `N[C@@H](CSCc1ccccc1)C(=O)O`, > 46 µM (inactive).
Same read-out and setting: in the case of `CN(C)[C@H]1C(=O)C(C(=O)NCN2CCCC2)=C(O)[C@]2(O)C(=O)C3=C(O)c4c(O)cccc4[C@](C)(O)[C@H]3C[C@H]12` it was > 46 µM (inactive); in that of `CN(C)c1ccc(-c2cc(NCc3ccccc3)ncn2)cc1`, > 46 µM (inactive); in that of `COc1ccccc1-c1nc(NCc2ccccc2)c2ccccc2n1`, > 46 µM (inactive).
The same measure, in the same setting: in the case of `C[C@]12CC[C@H]3c4ccc(O)cc4CC[C@@H]3[C@H]1CC[C@@H]2OC(=O)CCC1CCCC1` it was > 46 µM (inactive); in that of `Nc1nc2c(ncn2[C@@H]2C=C[C@@H](CO)C2)c(=O)[nH]1`, > 46 µM (inactive); in that of `CN(N=O)c1ccc(/C=C\c2ccnc3ccccc23)cc1`, > 46 µM (inactive).
In the case of `COc1cccc(Cn2c(=O)c(C)nc3cnc(Oc4cccc(Cl)c4)nc32)c1`, the Potency is > 9.22 µM (inactive).
Still for that read-out and setting: in the case of `Cc1nc2cnc(OCc3ccccc3)nc2n(Cc2ccc(F)cc2)c1=O` it was > 9.22 µM (inactive); in that of `NS(=O)(=O)c1cc(C(=O)O)c(O)c2ccccc12`, > 46 µM (inactive).
On the same count and under the same terms, in the case of `CN(C)Cc1ccccc1-c1ccc2ncnc(NC3CCNCC3)c2c1` it was > 46 µM (inactive); in that of `COc1ccc(-n2c(=O)c(C)nc3cnc(Oc4cccc(Cl)c4)nc32)cc1`, > 9.22 µM (inactive); in that of `CSc1nc(C)cc(Nc2ccc(O)c(CN3CCOCC3)c2)n1`, > 46 µM (inactive).
With `O=C(O)[C@@H](S)[C@H](S)C(=O)O`, the Potency was > 46 µM (inactive).
Same read-out and setting: as for `CNc1ncncc1-c1ccc(C(=O)N(C)C)cc1`, the figure is > 46 µM (inactive); as for `O=C(O)c1cc(N=Nc2ccc([N+](=O)[O-])cc2)ccc1O`, > 46 µM (inactive).
Same read-out and setting: as for `Cc1c(C)c(C)c(CC2(C)CSC2)c(CC2(C)CSC2)c1C`, the figure is > 46 µM (inactive); as for `CC(C)(C)NC[C@@H](O)c1ccc(O)c(CO)n1`, > 46 µM (inactive); as for `CC(C)Cn1cnc2c(Sc3c([N+](=O)[O-])ncn3C)nc(N)nc21`, > 46 µM (inactive).
On the same count and under the same terms, as for `C/C(=N\O)c1cccc[n+]1Cc1ccccc1`, the figure is > 46 µM (inactive); as for `NS(=O)(=O)c1cc2c(cc1Cl)N[C@H](Cc1ccccc1)NS2(=O)=O`, > 46 µM (inactive).
Take `NC(=O)[C@@H]1CCCN1Cc1ccc2c(c1)OCO2`: the Potency was > 46 µM (inactive).
